In the supplement of paper PMC10849652 one finds log2 fold change data, which are given here for 35 targets.

About 7,900 targets were measured; listed, in parts, are those with a hit and a random draw of the rest. About 0.6% of all pairs of compound and target were hits. Unmarked numbers belong to inactive results.

Sequence of UniProt Q96I24 (Q96I24 whole entry, looked up): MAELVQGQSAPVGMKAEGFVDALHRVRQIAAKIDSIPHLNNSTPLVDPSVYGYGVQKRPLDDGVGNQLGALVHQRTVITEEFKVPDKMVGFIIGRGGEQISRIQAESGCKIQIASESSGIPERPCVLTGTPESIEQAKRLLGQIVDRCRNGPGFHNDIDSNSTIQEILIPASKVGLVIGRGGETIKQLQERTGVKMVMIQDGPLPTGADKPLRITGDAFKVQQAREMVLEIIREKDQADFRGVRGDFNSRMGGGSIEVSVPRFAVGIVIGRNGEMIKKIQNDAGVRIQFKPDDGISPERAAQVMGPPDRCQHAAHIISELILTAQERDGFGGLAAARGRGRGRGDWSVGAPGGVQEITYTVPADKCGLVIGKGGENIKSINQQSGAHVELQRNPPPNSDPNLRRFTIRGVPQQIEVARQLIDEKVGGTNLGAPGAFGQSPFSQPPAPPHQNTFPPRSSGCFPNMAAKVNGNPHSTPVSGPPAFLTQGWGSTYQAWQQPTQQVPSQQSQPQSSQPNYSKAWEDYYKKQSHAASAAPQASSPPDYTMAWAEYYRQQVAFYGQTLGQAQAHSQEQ
Sequence of UniProt P09105 (P09105 whole entry, looked up): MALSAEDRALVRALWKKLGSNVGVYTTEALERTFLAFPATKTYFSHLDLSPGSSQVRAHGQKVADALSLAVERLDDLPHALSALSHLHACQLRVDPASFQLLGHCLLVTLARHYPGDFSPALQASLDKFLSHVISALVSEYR
Sequence of UniProt P62879 (P62879 whole entry, looked up): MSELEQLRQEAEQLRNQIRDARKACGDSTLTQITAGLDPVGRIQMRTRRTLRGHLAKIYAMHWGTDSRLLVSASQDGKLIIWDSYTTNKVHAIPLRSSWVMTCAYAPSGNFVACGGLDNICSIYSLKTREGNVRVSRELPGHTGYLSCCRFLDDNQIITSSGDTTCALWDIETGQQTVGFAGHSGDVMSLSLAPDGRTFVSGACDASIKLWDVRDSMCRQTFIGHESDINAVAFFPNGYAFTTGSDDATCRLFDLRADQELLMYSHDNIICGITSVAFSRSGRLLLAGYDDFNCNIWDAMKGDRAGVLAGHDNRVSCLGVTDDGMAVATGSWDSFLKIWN
Sequence of UniProt Q9UJY4 (Q9UJY4 whole entry, looked up): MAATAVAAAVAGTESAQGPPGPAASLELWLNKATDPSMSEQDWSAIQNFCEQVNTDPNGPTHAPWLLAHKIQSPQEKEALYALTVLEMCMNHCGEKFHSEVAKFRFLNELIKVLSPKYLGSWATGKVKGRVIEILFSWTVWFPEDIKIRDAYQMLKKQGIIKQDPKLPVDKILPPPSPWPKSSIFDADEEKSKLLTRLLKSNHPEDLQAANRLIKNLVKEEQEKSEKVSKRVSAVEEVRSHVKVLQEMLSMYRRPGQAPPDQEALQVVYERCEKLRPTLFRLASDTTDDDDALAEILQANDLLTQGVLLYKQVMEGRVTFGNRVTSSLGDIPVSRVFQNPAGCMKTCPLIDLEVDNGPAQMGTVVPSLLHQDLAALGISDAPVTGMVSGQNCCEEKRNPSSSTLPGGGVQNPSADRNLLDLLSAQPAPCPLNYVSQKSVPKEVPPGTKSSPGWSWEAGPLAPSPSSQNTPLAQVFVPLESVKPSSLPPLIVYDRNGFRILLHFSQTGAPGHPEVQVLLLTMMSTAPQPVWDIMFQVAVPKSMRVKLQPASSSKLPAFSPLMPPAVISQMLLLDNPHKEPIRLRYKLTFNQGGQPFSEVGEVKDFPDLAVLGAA
Sequence of UniProt Q9P2H3 (Q9P2H3 whole entry, looked up): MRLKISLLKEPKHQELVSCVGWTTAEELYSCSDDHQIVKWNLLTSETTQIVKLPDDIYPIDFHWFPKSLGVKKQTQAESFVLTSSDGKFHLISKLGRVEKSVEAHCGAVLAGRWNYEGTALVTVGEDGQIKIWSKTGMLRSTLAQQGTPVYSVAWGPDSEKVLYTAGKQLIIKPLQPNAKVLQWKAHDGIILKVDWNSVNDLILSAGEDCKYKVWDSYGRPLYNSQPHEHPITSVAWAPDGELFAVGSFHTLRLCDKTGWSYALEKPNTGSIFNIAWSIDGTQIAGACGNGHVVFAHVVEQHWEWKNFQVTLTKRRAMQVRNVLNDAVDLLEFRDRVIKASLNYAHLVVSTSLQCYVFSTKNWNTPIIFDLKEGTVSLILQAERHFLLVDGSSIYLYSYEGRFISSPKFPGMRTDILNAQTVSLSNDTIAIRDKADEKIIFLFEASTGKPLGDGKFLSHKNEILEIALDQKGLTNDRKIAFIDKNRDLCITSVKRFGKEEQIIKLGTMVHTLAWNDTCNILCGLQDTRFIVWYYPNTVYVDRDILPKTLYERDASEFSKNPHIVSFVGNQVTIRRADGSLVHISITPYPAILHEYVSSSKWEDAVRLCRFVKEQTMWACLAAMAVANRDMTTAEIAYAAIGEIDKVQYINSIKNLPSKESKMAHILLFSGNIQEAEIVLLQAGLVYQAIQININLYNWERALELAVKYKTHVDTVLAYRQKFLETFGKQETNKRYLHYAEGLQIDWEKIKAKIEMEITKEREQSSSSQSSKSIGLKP
Sequence of UniProt Q9BTY2 (Q9BTY2 whole entry, looked up): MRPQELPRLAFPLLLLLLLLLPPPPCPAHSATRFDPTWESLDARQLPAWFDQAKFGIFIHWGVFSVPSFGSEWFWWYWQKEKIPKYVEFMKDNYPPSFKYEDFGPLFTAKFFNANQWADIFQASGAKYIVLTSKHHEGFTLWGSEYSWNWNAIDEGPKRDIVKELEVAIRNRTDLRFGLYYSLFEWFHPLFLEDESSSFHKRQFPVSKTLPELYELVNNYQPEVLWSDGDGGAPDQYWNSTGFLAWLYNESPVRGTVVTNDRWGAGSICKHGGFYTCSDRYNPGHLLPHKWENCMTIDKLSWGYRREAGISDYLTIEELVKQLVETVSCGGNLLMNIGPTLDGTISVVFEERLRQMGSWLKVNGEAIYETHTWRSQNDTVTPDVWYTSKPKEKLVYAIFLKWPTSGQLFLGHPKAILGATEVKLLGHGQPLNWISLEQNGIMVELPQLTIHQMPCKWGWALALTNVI
Sequence of UniProt O00458 (O00458 whole entry, looked up): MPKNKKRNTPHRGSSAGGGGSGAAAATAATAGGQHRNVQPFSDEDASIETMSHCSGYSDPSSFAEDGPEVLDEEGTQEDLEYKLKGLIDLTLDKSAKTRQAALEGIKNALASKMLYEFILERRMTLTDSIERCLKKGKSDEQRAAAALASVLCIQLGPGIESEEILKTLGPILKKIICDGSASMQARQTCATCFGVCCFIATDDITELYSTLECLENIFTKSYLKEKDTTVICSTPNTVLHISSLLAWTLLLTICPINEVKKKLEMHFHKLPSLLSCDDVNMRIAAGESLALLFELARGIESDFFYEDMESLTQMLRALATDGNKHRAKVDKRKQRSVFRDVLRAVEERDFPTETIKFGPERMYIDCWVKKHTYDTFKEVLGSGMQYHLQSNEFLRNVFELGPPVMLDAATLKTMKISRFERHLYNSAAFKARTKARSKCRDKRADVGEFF
Sequence of UniProt Q8IWJ2 (Q8IWJ2 whole entry, looked up): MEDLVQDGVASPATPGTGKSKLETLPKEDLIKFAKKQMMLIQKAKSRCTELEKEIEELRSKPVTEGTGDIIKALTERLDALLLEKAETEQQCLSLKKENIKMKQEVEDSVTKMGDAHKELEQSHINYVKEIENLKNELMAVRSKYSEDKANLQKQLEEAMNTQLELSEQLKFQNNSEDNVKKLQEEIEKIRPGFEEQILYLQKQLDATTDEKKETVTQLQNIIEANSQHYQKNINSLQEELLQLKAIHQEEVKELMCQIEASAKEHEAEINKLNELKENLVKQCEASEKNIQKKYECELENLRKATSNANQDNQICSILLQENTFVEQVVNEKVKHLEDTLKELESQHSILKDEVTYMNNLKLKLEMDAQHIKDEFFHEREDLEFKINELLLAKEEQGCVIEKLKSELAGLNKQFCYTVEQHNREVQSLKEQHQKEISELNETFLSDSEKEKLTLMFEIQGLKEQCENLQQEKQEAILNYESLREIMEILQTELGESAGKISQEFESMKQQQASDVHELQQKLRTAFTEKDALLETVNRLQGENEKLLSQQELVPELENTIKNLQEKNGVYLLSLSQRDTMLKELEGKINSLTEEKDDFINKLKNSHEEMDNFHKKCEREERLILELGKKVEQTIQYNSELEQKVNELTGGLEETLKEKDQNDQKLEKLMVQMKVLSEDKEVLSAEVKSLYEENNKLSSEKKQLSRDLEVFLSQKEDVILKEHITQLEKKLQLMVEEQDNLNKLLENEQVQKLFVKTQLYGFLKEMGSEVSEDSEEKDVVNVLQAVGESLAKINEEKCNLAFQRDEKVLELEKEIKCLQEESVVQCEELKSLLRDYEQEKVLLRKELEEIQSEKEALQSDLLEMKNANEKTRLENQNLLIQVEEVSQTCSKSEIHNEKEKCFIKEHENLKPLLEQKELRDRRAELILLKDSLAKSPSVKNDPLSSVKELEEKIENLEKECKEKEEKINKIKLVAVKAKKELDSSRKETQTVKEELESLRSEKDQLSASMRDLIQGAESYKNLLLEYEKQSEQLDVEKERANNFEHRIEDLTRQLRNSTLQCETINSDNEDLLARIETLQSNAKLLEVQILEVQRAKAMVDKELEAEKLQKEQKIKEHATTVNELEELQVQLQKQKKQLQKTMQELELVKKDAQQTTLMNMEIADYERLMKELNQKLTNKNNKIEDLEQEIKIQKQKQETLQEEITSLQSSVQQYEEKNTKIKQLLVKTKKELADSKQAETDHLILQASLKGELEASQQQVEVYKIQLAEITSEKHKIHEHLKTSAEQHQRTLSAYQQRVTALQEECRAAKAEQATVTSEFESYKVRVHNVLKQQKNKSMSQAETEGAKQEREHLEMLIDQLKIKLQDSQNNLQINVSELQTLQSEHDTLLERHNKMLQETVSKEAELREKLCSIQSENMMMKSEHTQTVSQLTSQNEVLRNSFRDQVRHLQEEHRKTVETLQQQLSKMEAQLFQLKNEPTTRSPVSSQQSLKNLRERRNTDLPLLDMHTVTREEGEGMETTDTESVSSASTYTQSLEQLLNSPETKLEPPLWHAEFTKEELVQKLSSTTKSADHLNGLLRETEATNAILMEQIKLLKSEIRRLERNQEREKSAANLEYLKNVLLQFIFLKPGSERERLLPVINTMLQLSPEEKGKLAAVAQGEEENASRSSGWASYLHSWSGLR

Compound in one assay: CCCCN(Cc1ccc(C(=O)NO)cc1)C(=O)Nc1ccccc1 [Nexturastat A]
As to the kind of experiment: log2 fold change, soluble protein after heating vs DMSO (PISA); higher = thermal stabilisation; K562 cells, 10 uM, 30 min; active = over 0.2 and 3.5 SD of the protein, either way, in both replicates (recomputed). The method, boiled down: (§1)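 K562 cells at 2×10^6 cells/mL were treated for 30 min with 10 μM compound, and aliquots were heated for 3 min over 48°C-58°C before pooling. Extraction used PBS with 0.5% NP-40 at 4°C, and soluble protein was the supernatant after 21,000xg for 90 min, measured by TMTpro 16plex LC-MS/MS with channel sums equalised. Thermal stability values, relative to control samples and from duplicates, are log2 fold changes.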
Turning to GNB2 (UniProt P62879), the log2 fold change is -0.023.
On the same count and under the same terms, as for GTF2B (UniProt Q00403), the figure is -0.031.
Consider GTF2E1 (UniProt P29083), for which the log2 fold change was 0.024.
Same read-out and setting: as for GPX4 (UniProt P36969), the figure is -0.151; as for HMGB3 (UniProt O15347), -0.014; as for GAPVD1 isoform 6 (UniProt Q14C86), 0.025.
FNTB (UniProt P49356): the log2 fold change was -0.041.
Take FKBP4 (UniProt Q02790): the log2 fold change was -0.027.
Same read-out and setting: then IFRD1 (UniProt O00458), with -0.103; and IFT80 isoform 3 (UniProt Q9P2H3), with -0.021; and IFI30 (UniProt P13284), with 0.056.
In the case of GALNT1 (UniProt Q10472), the log2 fold change is 0.001.
Still for that read-out and setting: then FUBP3 (UniProt Q96I24), with -0.114; and ICMT (UniProt O60725), with -0.204; and GCC2 (UniProt Q8IWJ2), with 0.322 (active).
In the case of HIC2 (UniProt Q96JB3), the log2 fold change is 0.131.
On the same count and under the same terms, then HRC (UniProt P23327), with 0.041; and HSD17B12 (UniProt Q53GQ0), with -0.111; and HMGCR isoform 3 (UniProt P04035), with 0.074.
In the case of GOLPH3 (UniProt Q9H4A6), the log2 fold change is -0.017.
Same read-out and setting: as for GEMIN5 (UniProt Q8TEQ6), the figure is -0.004; as for FUCA2 (UniProt Q9BTY2), -0.025.
Same read-out and setting: then HNRNPH1 (UniProt P31943), with 0.201.
As for GNPAT (UniProt O15228), the log2 fold change is -0.039.
In the case of GOPC (UniProt Q9HD26), the log2 fold change is 0.131.
Regarding HPCAL1 (UniProt P37235), the log2 fold change was -0.092.
Regarding GTF2A2 (UniProt P52657), the log2 fold change is -0.091.
Still for that read-out and setting: as for GSK3A (UniProt P49840), the figure is -0.094; as for HBQ1 (UniProt P09105), -0.028.
Still for that read-out and setting: as for HOOK3 (UniProt Q86VS8), the figure is 0.034; as for HEXA (UniProt P06865), -0.035; as for GGA2 (UniProt Q9UJY4), 0.582 (active).
For the target HNRNPC isoform 2 (UniProt P07910), the log2 fold change is 0.449.
As to H2AFX (UniProt P16104), the log2 fold change is 0.754.
With HDDC2 (UniProt Q7Z4H3), the log2 fold change was -0.139.

Compound in a further assay: CCCS(=O)(=O)Nc1ccc(F)c(C(=O)c2c[nH]c3ncc(-c4ccc(Cl)cc4)cc23)c1F [vemurafenib]
Described as above. The method, boiled down: as §1
Regarding GNB2 (UniProt P62879), the log2 fold change is 0.044.
For GTF2B (UniProt Q00403), the log2 fold change was 0.104.
Still for that read-out and setting: then GTF2E1 (UniProt P29083), with 0.05.
Still for that read-out and setting: then GPX4 (UniProt P36969), with -0.019; and HMGB3 (UniProt O15347), with -0.083.
Same read-out and setting: as for GAPVD1 isoform 6 (UniProt Q14C86), the figure is 0.007; as for FNTB (UniProt P49356), 0.011; as for FKBP4 (UniProt Q02790), 0.032.
Regarding IFRD1 (UniProt O00458), the log2 fold change was 0.001.
On the same count and under the same terms, then IFT80 isoform 3 (UniProt Q9P2H3), with -0.042; and IFI30 (UniProt P13284), with 0.056.
Consider GALNT1 (UniProt Q10472), for which the log2 fold change was 0.02.
Same read-out and setting: then FUBP3 (UniProt Q96I24), with 0.035.
For ICMT (UniProt O60725), the log2 fold change is 0.
Same read-out and setting: then GCC2 (UniProt Q8IWJ2), with 0.025.
Same read-out and setting: then HIC2 (UniProt Q96JB3), with 0.009; and HRC (UniProt P23327), with -0.044.
The same measure, in the same setting: then HSD17B12 (UniProt Q53GQ0), with -0.006; and HMGCR isoform 3 (UniProt P04035), with -0.002; and GOLPH3 (UniProt Q9H4A6), with 0.015.
In the case of GEMIN5 (UniProt Q8TEQ6), the log2 fold change was 0.015.
For FUCA2 (UniProt Q9BTY2), the log2 fold change was 0.005.
On the same count and under the same terms, then HNRNPH1 (UniProt P31943), with 0.086; and GNPAT (UniProt O15228), with 0.023.
Still for that read-out and setting: as for GOPC (UniProt Q9HD26), the figure is 0.094.
Same read-out and setting: then HPCAL1 (UniProt P37235), with -0.017.
In the case of GTF2A2 (UniProt P52657), the log2 fold change was -0.083.
On the same count and under the same terms, then GSK3A (UniProt P49840), with -0.023; and HBQ1 (UniProt P09105), with -0.013; and HOOK3 (UniProt Q86VS8), with -0.014.
As to HEXA (UniProt P06865), the log2 fold change is -0.006.
As for GGA2 (UniProt Q9UJY4), the log2 fold change was 0.053.
For HNRNPC isoform 2 (UniProt P07910), the log2 fold change is -0.055.
H2AFX (UniProt P16104): the log2 fold change was -0.232.
On the same count and under the same terms, then HDDC2 (UniProt Q7Z4H3), with 0.004.
